Reference: PubChem BioAssay (NCI)
About 83,000 compounds went through this panel and 20% of them were active in at least one assay; those are over-represented in the sample as a whole.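 Step 1: grow cells in 96-well plates. Step 2: add test compound at a single concentration. Step 3: incubate 48 h. Step 4: record percent growth.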 Unmarked numbers belong to inactive results. The source made the active and inactive calls. Rule for the calls: active = growth percent below 10; inactive = the rest.

Experiments:
Assay in all cases: NCI-60 one-dose screen, 48 h (100 = growth as untreated, 0 = no growth, -100 = all killed)
[1] = test system: HCT-15 colon; details: 10 µM unless noted
[2] = test system: HT29 colon; details: 10 µM unless noted
[3] = test system: SNB-75 CNS; details: 10 µM unless noted
[4] = test system: SNB-19 CNS; details: 10 µM unless noted
[5] = test system: U251 CNS; details: 10 µM unless noted
[6] = test system: PC-3 prostate; details: 10 µM unless noted
[7] = test system: SK-MEL-5 melanoma; details: 10 µM unless noted
[8] = test system: UACC-62 melanoma; details: 10 µM unless noted
[9] = test system: LOX IMVI melanoma; details: 10 µM unless noted
[10] = test system: SK-MEL-28 melanoma; details: 10 µM unless noted
[11] = test system: SK-MEL-2 melanoma; details: 10 µM unless noted
[12] = test system: EKVX NSCLC; details: 10 µM unless noted
[13] = test system: SN12C renal; details: 10 µM unless noted
[14] = test system: UO-31 renal; details: 10 µM unless noted
[15] = test system: TK-10 renal; details: 10 µM unless noted
[16] = test system: A498 renal; details: 10 µM unless noted
[17] = test system: CCRF-CEM leukemia; details: 10 µM unless noted
[18] = test system: MOLT-4 leukemia; details: 10 µM unless noted
[19] = test system: ACHN renal; details: 10 µM unless noted
[20] = test system: CAKI-1 renal; details: 10 µM

O=S(c1ccccc1)c1ccc2nnnn2n1 (stereo not drawn)
growth [1]: 79.8% | growth [2]: 92% | growth [3]: 107% | growth [4]: 107% | growth [5]: 103% | growth [6]: 96.6% | growth [7]: 99.8% | growth [8]: 98.6% | growth [9]: 89.7% | growth [10]: 105% | growth [11]: 98.9% | growth [12]: 101% | growth [13]: 101% | growth [14]: 73.1% | growth [15]: 99% | growth [16]: 86.6% | growth [17]: 44.9% | growth [18]: 83.8%

C=CCOc1ccc(/C(Cl)=N/N=C(\Cl)c2cc(OC)c(OC)c(OC)c2)cc1
growth [1]: 67.3% | growth [2]: 53.2% | growth [3]: 104% | growth [4]: 80.7% | growth [5]: 72.8% | growth [6]: 65.1% | growth [7]: 68.5% | growth [8]: 64.5% | growth [9]: 80.5% | growth [10]: 88.1% | growth [11]: 71.8% | growth [12]: 88.7% | growth [13]: 84.1% | growth [14]: 68% | growth [15]: 96.4% | growth [16]: 76.8% | growth [17]: 34% | growth [18]: 30.8%

COc1cc(/C=C/C(=O)c2ccc(Oc3ncnc4ccccc34)cc2)cc(OC)c1OC
growth [1]: 41.5% | growth [2]: 79.7% | growth [3]: 69.5% | growth [4]: 68.6% | growth [5]: 60.3% | growth [6]: 75.6% | growth [7]: 81% | growth [8]: 65.9% | growth [9]: 40.4% | growth [10]: 89.4% | growth [11]: 94.6% | growth [12]: 87% | growth [13]: 68.3% | growth [14]: 51.6% | growth [15]: 100% | growth [16]: 104% | growth [17]: 36.6% | growth [18]: 62.3%

CCOC(=O)c1noc2c1CCc1cn(Cc3cc(OC)cc(OC)c3)cc1-2
growth [1]: 96.4% | growth [2]: 75.4% | growth [3]: 95.8% | growth [4]: 113% | growth [5]: 110% | growth [6]: 92.8% | growth [7]: 101% | growth [8]: 103% | growth [9]: 95.5% | growth [10]: 105% | growth [11]: 92.1% | growth [12]: 98.1% | growth [13]: 107% | growth [14]: 84% | growth [15]: 81.7% | growth [16]: 107% | growth [17]: 102% | growth [18]: 79.5%

COc1cc2c(cc1OC)-c1c(oc3c4c(ccc3c1=O)OC(C)(C)C=C4)CO2
growth [1]: 82.8% | growth [2]: 89.5% | growth [3]: 75.8% | growth [4]: 75.5% | growth [5]: 88.6% | growth [6]: 75.1% | growth [7]: 23.8% | growth [8]: 61.1% | growth [9]: 63% | growth [10]: 93.8% | growth [11]: 74.3% | growth [12]: 57.7% | growth [13]: 92.2% | growth [14]: 66.9% | growth [15]: 67.9% | growth [16]: 56.1% | growth [17]: 69.5% | growth [18]: 55.1%

Cc1nc(N)nc(SCc2ccccc2)c1Br
growth [1]: 102% | growth [2]: 92.8% | growth [3]: 87.3% | growth [4]: 99.3% | growth [5]: 85.4% | growth [6]: 83.8% | growth [7]: 88.4% | growth [8]: 75.8% | growth [9]: 95.7% | growth [10]: 106% | growth [11]: 89.9% | growth [12]: 85.7% | growth [13]: 91.6% | growth [14]: 54.7% | growth [15]: 112% | growth [16]: 63.4% | growth [17]: 82.4% | growth [18]: 63.7%

C/C(=N/O)c1ccc(NC(=O)Cn2nc(-c3ccc(Cl)cc3)nc2N)cc1
growth [1]: 114% | growth [2]: 86.8% | growth [3]: 87.3% | growth [4]: 89.1% | growth [5]: 90.3% | growth [6]: 71.8% | growth [7]: 98.1% | growth [8]: 91.8% | growth [9]: 97% | growth [10]: 114% | growth [11]: 84.9% | growth [12]: 98.6% | growth [13]: 102% | growth [14]: 66% | growth [15]: 120% | growth [16]: 103% | growth [17]: 85.8% | growth [18]: 66.7%

CCN(CC)CCNc1ccc([N+](=O)[O-])c2sc3cc(Cl)ccc3c(=O)c12
growth [1]: 48.5% | growth [2]: 34.7% | growth [3]: 1.48% (active) | growth [4]: 42.2% | growth [5]: 40.4% | growth [6]: 48.5% | growth [7]: 61.7% | growth [8]: 30.9% | growth [9]: 19.1% | growth [10]: -47.5% (active) | growth [11]: 82.1% | growth [12]: 78.9% | growth [13]: -19.3% (active) | growth [14]: -79.5% (active) | growth [15]: 66.9% | growth [16]: 73.5% | growth [17]: 12.9% | growth [18]: 29%

COc1ccc(-c2nnc(SCC(=O)Nc3ccc(C(=O)/C=C/c4ccccc4)cc3)o2)cc1OC
growth [1]: 94.6% | growth [2]: 93.4% | growth [3]: 92.8% | growth [4]: 92.2% | growth [5]: 98% | growth [6]: 100% | growth [7]: 87.1% | growth [8]: 92.4% | growth [9]: 85.9% | growth [10]: 106% | growth [11]: 98% | growth [12]: 100% | growth [13]: 103% | growth [14]: 83.9% | growth [15]: 96.1% | growth [16]: 95.7% | growth [17]: 102% | growth [18]: 89.1%

Nc1ncnc2c1c(C(F)(F)F)cn2[C@@H]1O[C@H](CO)[C@@H](O)[C@H]1O
growth [1]: 4.22% (active) | growth [2]: 1.42% (active) | growth [3]: -35.1% (active) | growth [4]: 14.6% | growth [5]: 3.73% (active) | growth [6]: 12.1% | growth [7]: -32.1% (active) | growth [8]: -38.6% (active) | growth [9]: 6.25% (active) | growth [10]: 1.5% (active) | growth [11]: -42.6% (active) | growth [12]: 3.57% (active) | growth [13]: 15.7% | growth [14]: 2.15% (active) | growth [15]: 4.15% (active) | growth [16]: -43.2% (active) | growth [17]: 5.79% (active) | growth [18]: 0.0629% (active)

COc1ccc(Cl)cc1NC(=O)c1cc2c(n1C)-c1nc(NC(=O)C(C)C)sc1CC2
growth [1]: 50.7% | growth [2]: 66.7% | growth [3]: 59.3% | growth [4]: 83.1% | growth [5]: 59.9% | growth [6]: 60.6% | growth [7]: 61% | growth [8]: 83.1% | growth [9]: 93% | growth [10]: 95.1% | growth [11]: 64.6% | growth [12]: 91.3% | growth [13]: 94.5% | growth [14]: 76.7% | growth [15]: 92% | growth [16]: 93.2% | growth [17]: 84.4% | growth [18]: 80.2%

FC(F)(F)c1cccc([Si](F)(c2cccc(C(F)(F)F)c2)c2cccc(C(F)(F)F)c2)c1
growth [1]: 72.1% | growth [2]: 59.3% | growth [3]: 80.4% | growth [4]: 77.7% | growth [5]: 72.1% | growth [6]: 24.2% | growth [7]: 84.2% | growth [8]: 68.4% | growth [9]: 72.9% | growth [10]: 85.8% | growth [11]: 87.6% | growth [12]: 66.1% | growth [13]: 74% | growth [14]: 49% | growth [15]: 73.9% | growth [16]: 90.4% | growth [17]: 65.5% | growth [18]: 61.6%

O=C1/C(=C/c2cccc3cnccc23)Cc2cc(F)ccc21
growth [1]: 87.1% | growth [2]: 94.6% | growth [3]: 107% | growth [4]: 102% | growth [5]: 95.8% | growth [6]: 79.2% | growth [7]: 89.9% | growth [8]: 86.3% | growth [9]: 93% | growth [10]: 109% | growth [11]: 94.6% | growth [12]: 91.2% | growth [13]: 94.6% | growth [14]: 70.4% | growth [19]: 95.7% | growth [20]: 84.5% | growth [16]: 97.2% | growth [17]: 110% | growth [18]: 82.1%

O=C(O)c1ccc(-n2cc(/C=N/Nc3ccccc3F)c(-c3ccc(O)cc3)n2)cc1
growth [1]: 73.1% | growth [2]: 101% | growth [3]: 82.8% | growth [4]: 95.2% | growth [5]: 86.9% | growth [6]: 74.8% | growth [7]: 78% | growth [8]: 46.5% | growth [9]: 37% | growth [10]: 97.1% | growth [11]: 91.5% | growth [12]: 69.9% | growth [13]: 103% | growth [14]: 49.1% | growth [15]: 102% | growth [16]: 72.5% | growth [17]: 41.5% | growth [18]: 39.1%

CCOC(=O)n1cnc2c(Cl)ncnc21
growth [1]: 112% | growth [2]: 106% | growth [3]: 93.9% | growth [4]: 86.4% | growth [5]: 101% | growth [6]: 113% | growth [7]: 95.8% | growth [8]: 104% | growth [9]: 88.6% | growth [10]: 121% | growth [11]: 154% | growth [12]: 106% | growth [13]: 119% | growth [14]: 97% | growth [19]: 108% | growth [20]: 89.8% | growth [16]: 86% | growth [17]: 109% | growth [18]: 106%

O=C(Nc1ccc(-n2cc(-c3ccncc3)c(-c3ccc(O)c(Cl)c3)n2)cc1)c1cc(C(F)(F)F)cc(C(F)(F)F)c1
growth [1]: 34.6% | growth [2]: 51.7% | growth [3]: 63.9% | growth [4]: 66.2% | growth [5]: 43.8% | growth [6]: 35.8% | growth [7]: 60% | growth [8]: 71.2% | growth [9]: 42.4% | growth [10]: 68.8% | growth [11]: 68.8% | growth [12]: 66.3% | growth [13]: 64.4% | growth [14]: 50.8% | growth [19]: 54.2% | growth [20]: 54.4% | growth [16]: 76.7% | growth [17]: 31.1% | growth [18]: 28.3%

COc1ccc(Cn2cc3c(c2-c2cc(OC)c(OC)c(OC)c2)CCc2c(CO)noc2-3)cc1
growth [1]: 17.6% | growth [2]: 8.14% (active) | growth [3]: 40% | growth [4]: 30.2% | growth [5]: 11.2% | growth [6]: 26.5% | growth [7]: 5.04% (active) | growth [8]: 12.7% | growth [9]: 30.6% | growth [10]: 54% | growth [11]: 49.5% | growth [12]: 45.8% | growth [13]: 30.3% | growth [14]: 30.1% | growth [15]: 74.5% | growth [16]: 18.2% | growth [18]: 16.6%
